Records with an inconclusive call do not appear. Active and inactive are the calls of the source. Calls come from the whole dose curve; as a rule, active = well fitted cell-killing curve with a large enough effect in the repeat runs; inconclusive = weak or mixed curves, or effect the other way; inactive = flat fitted curve, though single readings scatter.
% is set by controls: 0 for no effect and ±100 for the full control effect; potency is the fitted concentration of half-maximal effect.

The nature of the assay: qHTS assay to identify small molecule agonists of the estrogen receptor beta (ER-beta) signaling pathway - cell viability counter screen (AID 1259380). Note: nearly all actives have a fitted effect of over 30% in size. As to conditions: ER-beta-bla HEK293T viability, CellTiter-Glo luminescence, 16 h; series mostly up to 92.4 µM; activity change, negative = cytotoxicity: at the top concentration. From the text:
National Center for Advancing Translational Sciences [NCATS]
NIH Chemical Genomics Center [NCGC]
U.S. Environmental Protection Agency [EPA]
National Institutes of Environmental Health Sciences [NIEHS]
National Toxicology Program [NTP]
U.S. Food and Drug Administration [FDA]
Estrogen receptor (ER), a nuclear hormone receptor, plays an important role in development, metabolic homeostasis and reproduction. Two subtypes of ER, ER-alpha and ER-beta, have similar expression patterns with some uniqueness in both types. Endocrine disrupting chemicals (EDCs) and their interactions with steroid hormone receptors like ER causes disruption of normal endocrine function. To identify the compounds that activate ER signaling, an ER beta-UAS-bla GripTite cell line (Life Technologies, Madison, WI, USA) containing a beta-lactamase reporter gene under the control of an UAS response element was used to screen Tox21 10K compound library. The cytotoxicity of the Tox21 compound library against the ER-beta-bla cell line was tested in parallel by measuring the cell viability using CellTiter-Glo assay in the same wells.
Tox21 Assay Protocol Summary:
ER-beta-UAS-bla HEK293T cells were dispensed at 2,000 cells/5 uL of assay medium containing 2% charcoal stripped FBS per well into black wall/clear-bottom 1536-well plates using a Multidrop Combi (ThermoFisher Scientific, Waltham, MA) dispenser. After the assay plates were incubated at a 37C and 5% CO2 for 6 hr, 23 nL of compounds dissolved in DMSO, positive controls or DMSO only was transferred to the assay plate by a Pintool station (Kalypsys, San Diego, CA). The plates were incubated at 37C and 5% CO2 for 16 hr. Then 1 uL of LiveBLAzerTM B/G FRET substrate was added using a BioRAPTR FRD (Flying Reagent Dispenser, Aurora Discovery, San Diego, CA) and then the plates were incubated at room temperature for 2 hours, and fluorescence intensity was measured by an Envision plate reader (PerkinElmer, Shelton, CT). For cell viability readout that measures cytotoxicity, 4 uL/well of CellTiter-Glo reagent was added into the assay plates using a FRD. After 30 min incubation at room temperature, the luminescence intensity in the plates was measured using a ViewLux (PerkinElmer) plate reader.
(In qHTS, concentration-response curves come from the screen itself.)
`CCOC(=O)/C=C/C(=O)O`: the “activity change, negative = cytotoxicity” value is -0.991% (inactive).
On the same count and under the same terms, the value for `CO[Si](C)(OC)OC` was 1.44% (inactive).
Regarding `CC1CC(O)CC(C)(C)C1` (stereo not given), the “activity change, negative = cytotoxicity” value is -2.96% (inactive).
On the same count and under the same terms, under `CC(C)OCC1CO1` (stereo not given) stands 6.05% (inactive); under `CCCCCCOC(=O)C(C)C`, -1.1% (inactive).
In the case of `CCCCCCCCCCCC[N+](C)(C)CC(=O)[O-]`, the Potency is 24.3 µM (active).
For the molecule `ON(Cc1ccccc1)Cc1ccccc1`, the “activity change, negative = cytotoxicity” value is -4.11% (inactive).
With `Nc1nc(Cl)nc2c1ncn2[C@@H]1O[C@H](CO)[C@@H](O)[C@@H]1F`, the “activity change, negative = cytotoxicity” value was 3.1% [at 42.5 µM] (inactive).
Take `O=C(O)Cc1ccc(-c2ccccc2)cc1`: the “activity change, negative = cytotoxicity” value was -4.5% [at 42.5 µM] (inactive).
Still for that read-out and setting: under `O=C1NCCN1` stands -8.9% (inactive).
For the molecule `O=S1OCCO1`, the “activity change, negative = cytotoxicity” value was 4.98% (inactive).
On to `CN1CCN(CCCN2c3ccccc3Sc3ccc(S(=O)(=O)N(C)C)cc32)CC1`, for which the Potency was 23.7 µM (active).
As for `COC(=O)Nc1nc2ccc(C(=O)c3cccs3)cc2[nH]1`, the “activity change, negative = cytotoxicity” value is -0.57% [at 42.5 µM] (inactive).
Regarding `COc1cc2c(N3CCN(C(=O)Nc4ccc(OC(C)C)cc4)CC3)ncnc2cc1OCCCN1CCCCC1`, the Potency is 18.8 µM (active).
On the same count and under the same terms, the value for `Nc1ccc(C(=O)OCCCOC(=O)c2ccc(N)cc2)cc1` was 17.2 µM (active).
As to `CCCCC(=O)O[C@]1(C(=O)CO)CC[C@H]2[C@@H]3CCC4=CC(=O)CC[C@]4(C)[C@H]3[C@@H](O)C[C@@]21C`, the “activity change, negative = cytotoxicity” value was -12.8% [at 42.5 µM] (inactive).
Same read-out and setting: under `Cc1cc(C(=C2C=CC(=Nc3ccc(S(=O)(=O)O)cc3S(=O)(=O)O)C=C2)c2ccc(Nc3ccc(S(=O)(=O)O)cc3)cc2)ccc1N` stands -0.369% [at 42.5 µM] (inactive).
Same read-out and setting: under `CCn1cc(C(=O)O)c(=O)c2cc(F)c(N3CCNCC3)nc21` stands 2.04% [at 42.5 µM] (inactive); under `O=[N+]([O-])c1cccc(S(=O)(=O)NCCNS(=O)(=O)c2cccc([N+](=O)[O-])c2)c1`, -10.4% [at 42.5 µM] (inactive).
On the same count and under the same terms, under `CCOC(=O)OCC` stands 2.04% (inactive); under `CN1C(=O)CC(C)(c2ccccc2)C1=O` (stereo not given), 3.82% [at 42.5 µM] (inactive); under `CCC(C(=O)OCCN(CC)CC)c1ccccc1` (stereo not given), -1.72% [at 42.5 µM] (inactive).
On to `CC(C)c1nnc2ccc(-c3ocnc3-c3cc(F)ccc3F)cn12`, for which the “activity change, negative = cytotoxicity” value is 0.893% (inactive).
On the same count and under the same terms, under `CCOC(=O)[C@@H](C)Oc1ccc(Oc2nc3ccc(Cl)cc3o2)cc1` stands 8.77% (inactive).
On to `CNCCCC1c2ccccc2C=Cc2ccccc21`, for which the Potency was 23.7 µM (active).
Consider `NCC1CCCC(CN)C1` (stereo not given), for which the “activity change, negative = cytotoxicity” value is -4.08% (inactive).
Same read-out and setting: the value for `COc1cc2[nH]c(=O)[nH]c(=O)c2cc1OC` was 0.199% [at 42.5 µM] (inactive); that for `Brc1cc(-c2ccc(Br)c(Br)c2Br)cc(Br)c1Br` was -11.6% [at 42.5 µM] (inactive).
On the same count and under the same terms, under `C/C=C(\C)C(=O)OCCC(C)CCC=C(C)C` (stereo not given) stands 3.8% (inactive); under `C=CC(=O)NCOCC(C)C`, 8.6% (inactive); under `N#C/C(=C1/SC[C@@H](c2ccc(Cl)cc2Cl)S1)n1ccnc1`, -9.52% [at 42.5 µM] (inactive).
In the case of `CC1=CC(O)CC(C)(C)C1` (stereo not given), the “activity change, negative = cytotoxicity” value was 4.96% (inactive).
For the molecule `Nc1ccc(Cl)cc1[N+](=O)[O-]`, the “activity change, negative = cytotoxicity” value was -1.51% (inactive).
Same read-out and setting: the value for `CCC(C(=O)OCCOCCN(CC)CC)c1ccccc1` (stereo not given) was -9.6% [at 42.5 µM] (inactive).
Consider `COc1ccc(C(=O)c2cccc(O)c2)c(OC)c1`, for which the “activity change, negative = cytotoxicity” value was -0.98% (inactive).
Consider `Cc1ccccc1N1C(=O)c2cc(S(N)(=O)=O)c(Cl)cc2NC1C` (stereo not given), for which the “activity change, negative = cytotoxicity” value was 1.39% [at 42.5 µM] (inactive).
Same read-out and setting: the value for `[O]=[Bi]` was 4.86% [at 8.39 µM] (inactive); that for `CCC1(C)CC(=O)NC1=O` (stereo not given) was 4.82% [at 42.5 µM] (inactive); that for `CC(C)CCCCCOC(=O)CCCCC(=O)OCCCCCC(C)C` was -4.82% (inactive).
For `C[N+]1(C)CCC(=C(c2ccccc2)c2ccccc2)CC1`, the “activity change, negative = cytotoxicity” value is 11.8% [at 42.5 µM] (inactive).

Values taken from PubChem BioAssay (Tox21).
